# Bioassay records deposited in PubChem by National Center for Advancing Translational Sciences (NCATS).
# Only some compounds are listed: those with a hit (about 19% of all), similar ones and a draw of the others.
# TDP1 cell CPT = growth inhibition of DT40 Tdp1-/-;hTDP1 cells with camptothecin (screen for TDP1 inhibitors). chicken DT40 Tdp1-/-;hTDP1 cells + 20 nM CPT, ATP luminescence, 48 h. hit rate 12% among 420,000. Potency, µM (highest dose often 46.2 µM), for inactives: at the top dose activity change, negative = growth inhibition, actives largely listed as inhibitors; further: potency means the concentration at half of the fitted maximal effect; nearly all actives have a fitted effect of over 55% in size
#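 Chicken DT40 Tdp1-/- cells complemented with human TDP1, 400 cells/well, exposed to compounds plus 20 nM camptothecin for at least 48 h at 37 C; viability read as ATP content by CellTiter-Glo luminescence.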
# HT1080NT lethal = kills 2HG-producing HT-1080-NT fibrosarcoma cells; Potency, µM (doses to about 46.1 µM), inactives show at the top dose activity, negative = less viability, most hits filed as cytotoxic; HT-1080-NT fibrosarcoma viability, CellTiter-Glo ATP luminescence, 48 h; hit rate 1.6% among 360,000;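 further: NT is the 2HG producing partner of a matched IDH1 knockdown line; potency means the concentration at half of the fitted maximal effect; 0% = DMSO-treated cells and -100% = media-only wells without cells; nearly all actives have a fitted effect of over 55% in size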
#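 HT-1080-NT; 750 cells/well; 5% FBS RPMI; 48 h compound, 37 degrees C; CellTiter-Glo luminescence; curve fitting and curve-class assignment.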
# ELG1 repair inh = inhibitors of ELG1-dependent DNA repair in HEK293T cells; Potency, µM (titrated, usually from 46.1 µM), inactives show top-dose activity change, negative = inhibition, most hits filed as inhibitors; HEK293T ELG1-luciferase reporter, luminescence, 16 h; DNA damage induced by 5-fluorouridine; hit rate 2.3% among 330,000; further: potency means the concentration at half of the fitted maximal effect; nearly all actives have a fitted effect of over 55% in size
#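 Reporter activity after DNA damage by 5-fluorouridine is monitored. Compound-treated cells incubate 16 hr at 37 °C, then ONE-Glo is added for 30 min before luminescence reading.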
# DT40 TDP1 no CPT = qHTS for Inhibitors of human tyrosyl-DNA phosphodiesterase 1 (TDP1): qHTS in cells in absence of CPT; DT40 Tdp1-/- hTDP1 cells, no CPT, ATP luminescence, 48 h; Potency, µM (titrated, usually from 46.2 µM), for inactives: at the top dose activity change, negative = growth inhibition, actives largely listed as inhibitors; hit rate 15% among 420,000; AID 686978, 2013; further: potency means the concentration at half of the fitted maximal effect; nearly all actives have a fitted effect of over 55% in size
#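 Chicken DT40 Tdp1-/- cells complemented with human TDP1, screened without camptothecin (DMSO vehicle only), 400 cells/well. Compounds pin-transferred, cells incubated at 37 °C for at least 48 hr. Growth read as ATP-dependent luminescence (CellTiter-Glo, 30 min at RT).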
# IL1B secr inh = blocks inflammasome-driven IL-1 beta release; THP-1 LPS/ATP IL-1B secretion, AlphaLISA, 16 h; stronger effect = lower value; activity change, % at 57.5 µM; hit rate 4.7% among 360,000; AID 743279; in the data active means activity change below about -50%; inconclusive means mostly about -30% to -49%
#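 THP-1 cells pretreated 1 hr with compounds (up to 57.5 uM final), then stimulated with LPS (250 ng/mL final) plus ATP (1.25 mM final); secreted IL-1B measured by AlphaLISA after 16 hr, decreased signal indicating inhibition.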
# HT1080 IDH1KD tx = HT-1080 IDH1 knockdown cell toxicity (counter line) | HT-1080 IDH1 knockdown viability, ATP luminescence, 48 h | Potency, µM (top dose mostly 46.1 µM), for the others: at the top dose activity, negative = toxicity, actives largely listed as cytotoxic | hit rate 2% among 360,000 | AID 686971;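 further: potency means the concentration at half of the fitted maximal effect; 0% = DMSO wells and -100% = cell-free medium wells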
#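 In this qHTS, HT-1080 cells depleted of IDH1 are exposed for 48 h at 37 °C to compound titrations. Toxicity is scored from CellTiter-Glo luminescence, with DMSO as full viability and medium alone as none.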
# The depositor's hits bear a star; ? = inconclusive; · = no result shown. Unless noted, the call rests on the fitted dose curve; in most records, active means well fitted curve in the direction sought with a large enough effect; inconclusive means small, poorly fitted or top-dose-only effect, or another doubt; inactive means no such curve, though single readings can be large; an effect the other way counts as inactive or inconclusive. Unless noted, on the % scale 0 is the no-effect control and ±100 the full control effect.
SMILES,TDP1 cell CPT,HT1080NT lethal,ELG1 repair inh,DT40 TDP1 no CPT,IL1B secr inh,HT1080 IDH1KD tx
N#Cc1c(-c2ccc(Cl)cc2)c(C#N)c(=O)n(N)c1N,?,-5.2%,?,29.1µM*,-1.3,-1.9%
C=CCn1c(SC(C)C(=O)NCc2ccc3c(c2)OCO3)nc2scc(-c3ccccc3)c2c1=O (stereo not given),-18.6%,-9.7%,?,?,8.7,-3.0%
O=C(Nc1nnc(Cc2ccccc2)s1)C1CCN(C(=O)c2ccco2)CC1,11.1%,8.4%,0.5%,-17.1%,25.9,2.8%
C/C(=N\Nc1ncc(Cl)cc1Cl)c1ccccn1,18.4µM*,?,?,0.0259µM*,0.0,0.231µM*
COc1ccc(C2CC(c3ccc(C)cc3)=NN2C(=O)CCC(=O)O)cc1OC (stereo not given),·,·,-1.7%,·,·,·
Cc1ccc(-c2c(C)sc(NC(=O)C3C4CCC(O4)C3C(=O)O)c2C(=O)OC(C)C)cc1 (stereo not given),?,?,0.2%,-3.3%,5.9,?
COC(=O)/C=C/C(=O)Nc1cccc(C(F)(F)F)c1,9.2µM*,-2.7%,-12.2%,14.6µM*,-104.0*,-10.9%
CCc1nc2c(OCCOC)cccn2c1N(C)C(=O)Nc1ccccc1OC,-5.9%,-1.8%,·,-5.3%,-10.6,24.2%
Cc1cc(C)c(NC(=O)COC(=O)C2CCCCC2)c(C)c1,9.0%,-4.6%,-0.2%,1.6%,-15.0,-2.0%
CSCCC(NC(=O)COc1ccccc1)C(=O)N1CCN(c2ccccc2Cl)CC1 (stereo not given),?,2.0%,-14.7%,?,-10.2,-8.4%
COc1ccc(C(=O)Nc2cccc(-c3nc4ncccc4o3)c2C)cc1OC,-29.0%,?,?,?,-14.9,?
CCN(CC(=O)Nc1ccccc1OC)C(=O)c1cccc(-n2cccc2)c1,-16.8%,0.0%,-0.8%,-6.2%,-8.6,-7.5%
CC(C)c1ccc(-c2csc3ncnc(N4CCN(C)CC4)c23)cc1,16.4µM*,16.4µM*,11.6µM*,11.6µM*,-91.6*,20.6µM*
CO[C@H]1CN(C)C(=O)c2cc(NC(=O)C3CCOCC3)ccc2OC[C@H](C)N(Cc2nccs2)C[C@H]1C,0.7%,14.4%,·,-5.9%,-62.4*,11.5%
CCn1c2c(c3cc(C(=O)O)ccc31)CCCC2=O,?,-4.0%,13.0%,25.9µM*,9.9,0.3%
CC(C)(C)CC(=O)Nc1cc2c3c(c1)CCN3C(=O)CC2,17.8%,4.3%,?,1.5%,11.2,0.0%
CCN1CCN(c2ncc3c(n2)CCN(Cc2ccc(Br)s2)C3)CC1,13µM*,·,·,10.3µM*,·,·
O=C(c1ccncc1)N1CCC2(CC1)CCN(c1ccc(-c3ccccc3)cc1)CC2,6.51µM*,·,·,?,·,·
O=c1[nH]c(=O)c2ncn(C3OC(CO)C(O)C3O)c2[nH]1 (stereo not given),1.8%,·,·,-5.4%,·,·
C/C(=N\Nc1cccc2cccnc12)c1ccccn1,0.731µM*,?,?,0.92µM*,30.8,-25.6%
COc1ccc(Cl)cc1NC(=O)CN(C)CC(=O)Nc1ccc(S(N)(=O)=O)cc1,-2.8%,-9.7%,-16.2%,-9.7%,-18.4,-9.1%
C=C1CCN([C@@H](CC(C)C)C(=O)NCc2ccc(Cl)c(Cl)c2)S(=O)(=O)c2ccccc21,?,?,·,16.4µM*,-1.6,-12.0%
CC(C)NC(=O)C1(C)CN(S(C)(=O)=O)CC(=O)N1Cc1cccs1 (stereo not given),-0.5%,19.4%,·,?,24.6,0.7%
CC(=O)Nc1ccccc1Oc1ccccc1,-2.9%,-0.5%,-1.4%,16.8%,-20.6,-6.2%
